Compounds without any hit were thinned out: in the full panel of roughly 83,000, 20% have a hit.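 Each cell line was grown in a 96-well plate and treated with one concentration of compound for 48 hours. Values below 10 were considered active.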 Unmarked numbers belong to inactive results. Active and inactive are the calls of the source.
Assays:
Assay in all cases: NCI-60 one-dose screen, 48 h (100 = growth as untreated, 0 = no growth, -100 = all killed)
Conditions in all cases: 10 µM unless noted
NCI-H226 lung = system: NCI-H226 lung
NCI-H322M lung = system: NCI-H322M lung
HOP-62 NSCLC = system: HOP-62 NSCLC
NCI-H460 lung = system: NCI-H460 lung
HOP-92 NSCLC = system: HOP-92 NSCLC
NCI-H522 lung = system: NCI-H522 lung
A549/ATCC NSCLC = system: A549/ATCC NSCLC
786-0 renal = system: 786-0 renal
COLO 205 colon = system: COLO 205 colon

For CC1(C)CC[C@]2(C(=O)O)CC[C@]3(C)C(=CCC4[C@@]5(C)C[C@@H](O)[C@@H]6OC(c7cccc(Br)c7)OC[C@@]6(C)C5CC[C@]43C)C2C1 (stereo not given in full), which growth (NCI-H226 lung) is on record?
Its growth is 46.4%.

What about the growth (NCI-H322M lung) of the same compound?
Its growth is 38.7%.

And the growth (HOP-62 NSCLC)?
Its growth is 47.6%.

What about the growth (NCI-H460 lung) of the same compound?
The growth was 20.2%.

What about the growth (HOP-92 NSCLC) of the same compound?
Its growth is 25.2%.

What about the growth (NCI-H522 lung) of the same compound?
Its growth is 16.3%.

What about the growth (A549/ATCC NSCLC) of the same compound?
Its growth is 23%.

What about the growth (786-0 renal) of the same compound?
The growth was 52.7%.

What about the growth (COLO 205 colon) of the same compound?
The growth was -31.4% (active).

O=C(COc1ccc(NC(=O)Nc2ccc(Cl)cc2)cc1)N/N=C/c1ccccc1 was tested. Which growth (NCI-H226 lung) did it give?
The growth was -89.2% (active).

And the growth (NCI-H322M lung)?
The growth was -40.4% (active).

What about the growth (HOP-62 NSCLC) of the same compound?
The growth was -84.6% (active).

And the growth (NCI-H460 lung)?
Its growth is -79.3% (active).

And the growth (HOP-92 NSCLC)?
The growth was -77.9% (active).

And the growth (NCI-H522 lung)?
The growth was -83.5% (active).

What about the growth (A549/ATCC NSCLC) of the same compound?
The growth was -78.3% (active).

What about the growth (786-0 renal) of the same compound?
Its growth is -82% (active).

What about the growth (COLO 205 colon) of the same compound?
Its growth is -66.5% (active).

For Nc1nc(-c2ccccc2)c(N=Nc2ccc([N+](=O)[O-])cc2Cl)s1, which growth (NCI-H226 lung) is on record?
Its growth is 77.5%.

What about the growth (NCI-H322M lung) of the same compound?
Its growth is 101%.

And the growth (HOP-62 NSCLC)?
Its growth is 101%.

And the growth (NCI-H460 lung)?
The growth was 74.1%.

What about the growth (HOP-92 NSCLC) of the same compound?
Its growth is 41.1%.

And the growth (NCI-H522 lung)?
Its growth is 48.8%.

And the growth (A549/ATCC NSCLC)?
The growth was 89.8%.

And the growth (786-0 renal)?
Its growth is 94.9%.

And the growth (COLO 205 colon)?
Its growth is 97.6%.

With C#CCOc1cc(N(CC)CC)ccc1C(C(=O)NC(C)(C)C)N(C(=O)C1CCc2cc(F)ccc2O1)c1ccc(Br)cc1 (stereo not given) as the compound, how does the growth (NCI-H226 lung) read?
The growth was 81.2%.

What about the growth (NCI-H322M lung) of the same compound?
Its growth is 82.5%.

What about the growth (HOP-62 NSCLC) of the same compound?
The growth was 77.1%.

What about the growth (NCI-H460 lung) of the same compound?
Its growth is 60.3%.

And the growth (HOP-92 NSCLC)?
The growth was 89.6%.

And the growth (NCI-H522 lung)?
The growth was 67.7%.

And the growth (A549/ATCC NSCLC)?
Its growth is 65.1%.

And the growth (786-0 renal)?
Its growth is 81.7%.

And the growth (COLO 205 colon)?
The growth was 59.1%.

C/C(=N\N=C\c1cc([N+](=O)[O-])ccc1Cl)c1ccc2c(c1)Nc1ccccc1S2 was tested. Which growth (NCI-H226 lung) did it give?
The growth was 53%.

And the growth (NCI-H322M lung)?
The growth was 37.3%.

What about the growth (HOP-62 NSCLC) of the same compound?
Its growth is 15.7%.

And the growth (NCI-H522 lung)?
Its growth is 60.3%.

What about the growth (A549/ATCC NSCLC) of the same compound?
Its growth is 29.3%.

What about the growth (786-0 renal) of the same compound?
Its growth is 21.1%.

And the growth (COLO 205 colon)?
Its growth is 61.3%.

With COc1ccc2c(c1)c(/C=N/Nc1ccc3ccccc3n1)cn2C as the compound, how does the growth (NCI-H226 lung) read?
The growth was 32.9%.

And the growth (NCI-H322M lung)?
The growth was 36.2%.

And the growth (HOP-62 NSCLC)?
Its growth is 38.1%.

What about the growth (NCI-H460 lung) of the same compound?
The growth was -64.8% (active).

And the growth (NCI-H522 lung)?
Its growth is 3.83% (active).

And the growth (A549/ATCC NSCLC)?
The growth was 14.9%.

What about the growth (786-0 renal) of the same compound?
The growth was -87% (active).

What about the growth (COLO 205 colon) of the same compound?
Its growth is -82.7% (active).

With CN(C)c1nc(NCCNS(=O)(=O)c2ccc(C(=O)/C=C/c3ccc(C(F)(F)F)cc3)cc2)nc(Nc2ccc(F)cc2)n1 as the compound, how does the growth (NCI-H226 lung) read?
Its growth is -48.9% (active).

What about the growth (NCI-H322M lung) of the same compound?
Its growth is 27.7%.

And the growth (HOP-62 NSCLC)?
Its growth is 68.7%.

And the growth (NCI-H460 lung)?
The growth was -19.6% (active).

What about the growth (NCI-H522 lung) of the same compound?
The growth was -79.7% (active).

What about the growth (A549/ATCC NSCLC) of the same compound?
The growth was 10.1%.

And the growth (786-0 renal)?
The growth was -75.7% (active).

And the growth (COLO 205 colon)?
Its growth is -47.5% (active).

Which results are given for COc1ccc(/C=C/c2nc3ccccc3c(=O)n2CC(=O)Nc2ccc(OC)cc2)cc1?
growth (NCI-H226 lung): 61.1%; growth (NCI-H322M lung): 83.3%; growth (HOP-62 NSCLC): 51.7%; growth (NCI-H460 lung): 50.8%; growth (NCI-H522 lung): 70.3%; growth (A549/ATCC NSCLC): 46.9%; growth (786-0 renal): -12.7% (active); growth (COLO 205 colon): 87.8%

For CC(=O)OC[C@@]1(C)C2CC[C@]3(C)C(CC=C4C5CC(C)(C)CC[C@]5(C(=O)Nc5ccc(C)cc5)CC[C@]43C)[C@@]2(C)C[C@@H](OC(C)=O)[C@@H]1OC(C)=O (stereo not given in full), which growth (NCI-H226 lung) is on record?
Its growth is 50.6%.

What about the growth (HOP-62 NSCLC) of the same compound?
Its growth is 44.4%.

What about the growth (NCI-H460 lung) of the same compound?
The growth was 13.5%.

And the growth (HOP-92 NSCLC)?
Its growth is 55.8%.

And the growth (NCI-H522 lung)?
Its growth is 48.9%.

What about the growth (A549/ATCC NSCLC) of the same compound?
The growth was 41.4%.

And the growth (786-0 renal)?
Its growth is 57.1%.

What about the growth (COLO 205 colon) of the same compound?
Its growth is 48.8%.

For Cc1occc1C(=O)NN1C(=O)/C(=C/C=C/c2ccc([N+](=O)[O-])o2)SC1=S, which growth (NCI-H226 lung) is on record?
Its growth is -18.3% (active).

What about the growth (NCI-H322M lung) of the same compound?
Its growth is 66.8%.

And the growth (NCI-H460 lung)?
The growth was -51.6% (active).

What about the growth (NCI-H522 lung) of the same compound?
Its growth is -91.5% (active).

And the growth (A549/ATCC NSCLC)?
Its growth is 6.62% (active).

And the growth (786-0 renal)?
The growth was -69.7% (active).

What about the growth (COLO 205 colon) of the same compound?
The growth was -75.3% (active).

Which results are given for Cc1cc2nc3c4ccccc4n(CC4=NCCN4)c3nc2cc1C?
growth (NCI-H226 lung): 23.9%; growth (HOP-62 NSCLC): -72.5% (active); growth (NCI-H460 lung): -84.1% (active); growth (NCI-H522 lung): 2.32% (active); growth (A549/ATCC NSCLC): -85.2% (active); growth (786-0 renal): -97% (active); growth (COLO 205 colon): 43.8%

For C=CC[N+](C)(C)CCn1c2ccccc2c2nc3cc(C)c(C)cc3nc21, which growth (NCI-H226 lung) is on record?
Its growth is 92.5%.

What about the growth (NCI-H522 lung) of the same compound?
Its growth is 51.5%.

And the growth (A549/ATCC NSCLC)?
The growth was 106%.

And the growth (786-0 renal)?
Its growth is 89%.

What about the growth (COLO 205 colon) of the same compound?
The growth was 88.6%.

With COc1cc2oc(-c3cccc(C(=O)Nc4ccc(Cl)cc4)c3)cc(=O)c2c(OCCNC(=O)[C@H](CO)NC(=O)OC(C)(C)C)c1OC as the compound, how does the growth (NCI-H226 lung) read?
The growth was 42%.

What about the growth (HOP-62 NSCLC) of the same compound?
The growth was 55.1%.

And the growth (NCI-H460 lung)?
Its growth is 9.69% (active).

What about the growth (HOP-92 NSCLC) of the same compound?
The growth was -2.01% (active).

And the growth (NCI-H522 lung)?
Its growth is 6.54% (active).

What about the growth (A549/ATCC NSCLC) of the same compound?
Its growth is 23.8%.

And the growth (786-0 renal)?
Its growth is 32.4%.

And the growth (COLO 205 colon)?
Its growth is -43.4% (active).

With C#CCOc1cc(N(CC)CC)ccc1C(C(=O)NC(C)(C)C)N(C(=O)C1CCc2cc(F)ccc2O1)c1ccc(F)cc1 (stereo not given) as the compound, how does the growth (NCI-H226 lung) read?
Its growth is 43.5%.

What about the growth (NCI-H322M lung) of the same compound?
The growth was 70.6%.

And the growth (HOP-62 NSCLC)?
The growth was 70.2%.

What about the growth (NCI-H460 lung) of the same compound?
Its growth is 36.7%.

And the growth (NCI-H522 lung)?
The growth was 43.1%.

And the growth (A549/ATCC NSCLC)?
The growth was 39.8%.

And the growth (786-0 renal)?
Its growth is 52.8%.

What about the growth (COLO 205 colon) of the same compound?
Its growth is 32.4%.

What does the source list for Cc1cccc(NC(=O)CN2CCN(c3ncnc4c3cnn4-c3ccccc3)CC2)c1?
growth (HOP-62 NSCLC): 96.2%; growth (NCI-H460 lung): 73%; growth (HOP-92 NSCLC): 98.2%; growth (NCI-H522 lung): -39.6% (active); growth (A549/ATCC NSCLC): 97%; growth (786-0 renal): 98.1%; growth (COLO 205 colon): 109%

Which results are given for C#CCOc1cc(N(CC)CC)ccc1C(C(=O)NC(C)(C)C)N(C(=O)C1CCc2cc(F)ccc2O1)c1ccccc1Br (stereo not given)?
growth (NCI-H322M lung): 86.3%; growth (HOP-62 NSCLC): 73.3%; growth (NCI-H460 lung): 52.3%; growth (HOP-92 NSCLC): 56.4%; growth (NCI-H522 lung): 47.6%; growth (A549/ATCC NSCLC): 54.2%; growth (786-0 renal): 59.4%; growth (COLO 205 colon): 46.9%

From PubChem BioAssay (NCI)
